About 83,000 compounds went through this panel and 20% of them were active in at least one assay; those are over-represented in the sample as a whole.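 Cells were grown in 96-well plates and exposed to the test compound at a single concentration for 48 hours; results are reported as percent growth, with values below 10 considered active.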 A number with no mark means an inactive call. Active and inactive are the calls of the source.
Columns and labels:
Test in all cases: NCI-60 one-dose screen, 48 h (100 = growth as untreated, 0 = no growth, -100 = all killed)
Settings in all cases: 10 µM unless noted
[1] = tested on: DU-145 prostate
[2] = tested on: MALME-3M melanoma
[3] = tested on: MDA-MB-231 breast
[4] = tested on: RXF 393 renal
[5] = tested on: SF-268 CNS
[6] = tested on: SF-295 CNS
[7] = tested on: SF-539 CNS
[8] = tested on: UACC-257 melanoma
[9] = tested on: M14 melanoma
[10] = tested on: HCT-15 colon
[11] = tested on: HT29 colon
[12] = tested on: SNB-75 CNS
[13] = tested on: SNB-19 CNS
[14] = tested on: PC-3 prostate
[15] = tested on: UACC-62 melanoma
[16] = tested on: LOX IMVI melanoma
[17] = tested on: SK-MEL-28 melanoma
[18] = tested on: SK-MEL-5 melanoma
[19] = tested on: U251 CNS

| SMILES | growth [1] | growth [2] | growth [3] | growth [4] | growth [5] | growth [6] | growth [7] | growth [8] | growth [9] | growth [10] | growth [11] | growth [12] | growth [13] | growth [14] | growth [15] | growth [16] | growth [17] | growth [18] | growth [19] |
| --- | --- | --- | --- | --- | --- | --- | --- | --- | --- | --- | --- | --- | --- | --- | --- | --- | --- | --- | --- |
| CCOC(=O)C(=Cc1ccccc1F)C(=O)OCC | 71.1% | 94.2% | 93.3% | 102% | 89.9% | 111% | 98% | 83.2% | 85.8% | 86.9% | 103% | 83.4% | 104% | 87.6% | 94.9% | 86.4% | 104% | – | – |
| CN(C)CCOc1ccc(-c2nc3ccc(-c4nc5ccc(N6CCN(C)CC6)cc5[nH]4)cc3[nH]2)cc1 | 82.4% | 24.1% | 73.4% | 48.3% | 65.8% | 54.6% | 49.8% | 41.2% | 51.3% | 101% | 42.4% | – | 69.4% | 76.2% | 2.8% (active) | 67.9% | 45.3% | 37.5% | – |
| CC[C@H](Nc1cc(C)nc(N)n1)c1nc2cccc(NCc3ccc(C(=O)NO)cc3)c2c(=O)n1-c1ccccc1 | 36.4% | 37.6% | 0.273% (active) | -6% (active) | 27.6% | 64.2% | -20.6% (active) | 12.3% | 16.3% | 92.5% | 10.2% | 15.7% | -40.3% (active) | 12.4% | 9.65% (active) | -57.9% (active) | 5.53% (active) | 30% | – |
| COc1ccc2nc3cc(Cl)ccc3c(N3CCN(c4ccnc(N5CCOCC5)n4)CC3)c2c1 | 24.2% | 80.3% | 45.1% | 8.55% (active) | 45.3% | 88.7% | – | 76.9% | 86.6% | 8.96% (active) | -18.2% (active) | 66.8% | 95.5% | 67.2% | 91.9% | -59% (active) | 35.9% | 88.4% | 64.2% |
| CC1=N/C(=C\c2cccc(Br)c2)C(=O)O1 | 109% | 98.8% | 105% | 112% | 98.6% | 108% | 115% | 80.6% | 104% | 104% | 108% | 97.7% | 105% | 101% | 104% | 100% | 114% | 100% | – |
| COc1ccc2[nH]c(=O)c(/C=C/C(=O)c3ccc(Nc4nccc(-c5ccc6ccccc6c5)n4)cc3)cc2c1 | 99.9% | 101% | 96.2% | 102% | 94.9% | 101% | 101% | 95.2% | – | – | 102% | 95.7% | 91.9% | 98.2% | 88.7% | 100% | 108% | 101% | – |
| CCN1CCN(Cc2ccc(NC(=O)Nc3nc4ccc(Oc5ccnc(C(=O)NC)c5)cc4s3)cc2C(F)(F)F)CC1 | -16.1% (active) | -68% (active) | -78.4% (active) | -88.4% (active) | -47.3% (active) | -23.9% (active) | -85.2% (active) | -49.2% (active) | -76.2% (active) | -55.8% (active) | 1.79% (active) | -87.4% (active) | – | -63.3% (active) | -92.7% (active) | -78.9% (active) | -85.2% (active) | 19.8% | -60.8% (active) |
| COc1cc2cc(COc3nccc(-c4ccc(Cl)cc4)n3)c(=O)[nH]c2cc1OC | 81.4% | 45.7% | 55.1% | 61.9% | 80.1% | 97.6% | 67.9% | 98% | -27.4% (active) | 63.6% | -7.34% (active) | 91.6% | 77.1% | 71.4% | 92.3% | 54.7% | 40.3% | 77.2% | – |

From PubChem BioAssay (NCI)
